Results published in PubChem BioAssay (NCI).
“And” between values parts separate entries of the source, which are not always exact repeats. Identical values can stand only once. Compounds without any hit were thinned out: in the full panel of roughly 83,000, 20% have a hit.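 Step 1: grow cells in 96-well plates. Step 2: add test compound at a single concentration. Step 3: incubate 48 h. Step 4: record percent growth.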 A number with no mark means an inactive call. The source made the active and inactive calls. The calls were made as follows: active = growth percent below 10; inactive = the rest.

Key:
Assay in all cases: NCI-60 one-dose screen, 48 h (100 = growth as untreated, 0 = no growth, -100 = all killed)
[1] = system: HOP-92 NSCLC; settings: 10 µM
[2] = system: COLO 205 colon; settings: 10 µM
[3] = system: K-562 leukemia; settings: 10 µM
[4] = system: RXF 393 renal; settings: 10 µM
[5] = system: SNB-19 CNS; settings: 10 µM
[6] = system: U251 CNS; settings: 10 µM
[7] = system: EKVX NSCLC; settings: 10 µM
[8] = system: UO-31 renal; settings: 10 µM
[9] = system: CCRF-CEM leukemia; settings: 10 µM
[10] = system: MOLT-4 leukemia; settings: 10 µM
[11] = system: SR leukemia; settings: 10 µM
[12] = system: MDA-MB-468 breast; settings: 10 µM unless noted
[13] = system: NCI-H226 lung; settings: 10 µM
[14] = system: SK-MEL-28 melanoma; settings: 10 µM
[15] = system: MDA-MB-231 breast; settings: 10 µM
[16] = system: LOX IMVI melanoma; settings: 10 µM
[17] = system: IGROV1 ovarian; settings: 10 µM
[18] = system: HS 578T breast; settings: 10 µM
[19] = system: SW-620 colon; settings: 10 µM

Compound	growth [1]	growth [2]	growth [3]	growth [4]	growth [5]	growth [6]	growth [7]	growth [8]	growth [9]	growth [10]	growth [11]	growth [12]	growth [13]	growth [14]	growth [15]	growth [16]	growth [17]	growth [18]	growth [19]
N#C[Se]CC(=O)Nc1cccc(C(F)(F)F)c1	-69.3% (active)	-1.16% (active)	20.5%	-40.9% (active)	-88.1% (active)	-48.4% (active)	-94.5% (active)	-84.2% (active)	22.5%	9.42% (active)	18.5%	-86.7% (active)							
O=C(/C=C/c1ccccc1)c1nc2ccccc2n1Cc1ccc(Br)cc1	-54% (active)		-17.2% (active)	-94.8% (active)	-90.1% (active)	-92.9% (active)	-89.2% (active)	-94.9% (active)	-7.81% (active)	-12% (active)	-19.5% (active)	-93.1% (active)	-71% (active)	-73.3% (active)					
CC1=C2C(=C[C@@](C)(COP(=O)(Oc3ccccc3)Oc3ccccc3)[C@@H]2O)C(=O)[C@@](C)(O)C12CC2	-44.8% (active)			-95.6% (active)	-17.5% (active)		-52.5% (active)	-68.6% (active)	12.5%			-89.8% (active)	-63.9% (active)	-88.1% (active)	-79.2% (active)	-76.3% (active)	-75.8% (active)	-25.2% (active)	29.8%
CC1=C(CCC=NNC(N)=O)C2=C(C)C3(CC3)[C@@](C)(O)C(=O)C2=C1	-11.3% (active)	-91.4% (active)		-80.8% (active)	-38.6% (active)	-77.4% (active)		-65.2% (active)	10.4%			-81.5% (active) and -65.8% (active)			-59.7% (active)	-71.9% (active)		-24.5% (active)	-20.7% (active)
COc1cc(OC)c(S(=O)(=O)N(CCCl)CCCl)cc1C(=O)/C=C/c1cc(OC)c(OC)c(OC)c1	9.15% (active)		4.13% (active)	-75.5% (active)			12.3%	-93.9% (active)	1.08% (active)	-1.79% (active)	2.75% (active)		7.87% (active)		23.4%	-84.5% (active)	0.296% (active)	78.3%	7.43% (active)
CC12CCC3(CCC(=O)NCCCNc4ccnc5cc(Cl)ccc45)[C@@](C)(OO[C@]3(C)O1)O2	3.32% (active)	36.7%	14.4%	-47.1% (active)		-28.8% (active)	4.65% (active)	-50.1% (active)	3.78% (active)	7.04% (active)	2.39% (active)	-38.3% (active)		33.4%	-23.4% (active)	-78.1% (active)		11.4%	28.9%
O=C(NC([Se])=NC1CCCCC1)c1ccccc1	112%		59.2%	20.5%			19%	6.45% (active)	54.5%	57.4%	51.4%	55%	58.7%				13.6%		
COc1ccc(OC)c(/C=C/C(=O)c2nc3ccccc3n2Cc2ccc(F)cc2)c1	-11% (active)		0.885% (active)	-52.5% (active)		-74% (active)		-43.9% (active)	-18.5% (active)	-6.12% (active)	-8.46% (active)	-57.3% (active)	-42.4% (active)				-7.29% (active)		
COC(=O)C[C@](O)(CCC(C)C)C(=O)O[C@H]1C(OC)=C[C@@]23CCCN2CCc2cc4c(cc2[C@@H]13)OCO4			4.01% (active)	-30.5% (active)				-25.3% (active)	-5.42% (active)	-5.07% (active)	-26.7% (active)	-39.7% (active)		-32.9% (active)	-30.3% (active)	-82.4% (active)		-25.8% (active)	-27.9% (active)
O=C(NC([Se])=NC1CCCCC1)c1ccc2c(c1)OCO2	118%	28.1%	74.3%	65.9%	33.3%	27.6%		38.5%	35.3%	55.6%	60.3%	77.1%			68.5%	81.6%		60.8%	41.2%
